The values that follow come from PubChem BioAssay.

Test [1] is described as follows: Her2 expression decrease, cell viability multiplex – SKBR3 breast tumor cells, AlphaScreen, ATP viability, primary screen (AID 461;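 active means Her2 level under about 52% in both replicate screens, with viability over 70% of control, limit read from the data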;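 on Her2 level: lower value means less Her2 protein in the cells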;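 on viability: percent of carrier control wells set as 100% viability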). As to conditions: SKBR3 Her2 protein level, 18-24 h, measured here: SKBR3 viability, ATP luminescence, at 10 µM.
Test [2] deals with Receptor tyrosine-protein kinase erbB-2 (Homo sapiens) (UniProt P04626). The test is described as above. The conditions noted are these: 18-24 h, at 10 µM, stronger effect = lower value.
Chain of Receptor tyrosine-protein kinase erbB-2 (Homo sapiens) (P04626 whole entry, looked up): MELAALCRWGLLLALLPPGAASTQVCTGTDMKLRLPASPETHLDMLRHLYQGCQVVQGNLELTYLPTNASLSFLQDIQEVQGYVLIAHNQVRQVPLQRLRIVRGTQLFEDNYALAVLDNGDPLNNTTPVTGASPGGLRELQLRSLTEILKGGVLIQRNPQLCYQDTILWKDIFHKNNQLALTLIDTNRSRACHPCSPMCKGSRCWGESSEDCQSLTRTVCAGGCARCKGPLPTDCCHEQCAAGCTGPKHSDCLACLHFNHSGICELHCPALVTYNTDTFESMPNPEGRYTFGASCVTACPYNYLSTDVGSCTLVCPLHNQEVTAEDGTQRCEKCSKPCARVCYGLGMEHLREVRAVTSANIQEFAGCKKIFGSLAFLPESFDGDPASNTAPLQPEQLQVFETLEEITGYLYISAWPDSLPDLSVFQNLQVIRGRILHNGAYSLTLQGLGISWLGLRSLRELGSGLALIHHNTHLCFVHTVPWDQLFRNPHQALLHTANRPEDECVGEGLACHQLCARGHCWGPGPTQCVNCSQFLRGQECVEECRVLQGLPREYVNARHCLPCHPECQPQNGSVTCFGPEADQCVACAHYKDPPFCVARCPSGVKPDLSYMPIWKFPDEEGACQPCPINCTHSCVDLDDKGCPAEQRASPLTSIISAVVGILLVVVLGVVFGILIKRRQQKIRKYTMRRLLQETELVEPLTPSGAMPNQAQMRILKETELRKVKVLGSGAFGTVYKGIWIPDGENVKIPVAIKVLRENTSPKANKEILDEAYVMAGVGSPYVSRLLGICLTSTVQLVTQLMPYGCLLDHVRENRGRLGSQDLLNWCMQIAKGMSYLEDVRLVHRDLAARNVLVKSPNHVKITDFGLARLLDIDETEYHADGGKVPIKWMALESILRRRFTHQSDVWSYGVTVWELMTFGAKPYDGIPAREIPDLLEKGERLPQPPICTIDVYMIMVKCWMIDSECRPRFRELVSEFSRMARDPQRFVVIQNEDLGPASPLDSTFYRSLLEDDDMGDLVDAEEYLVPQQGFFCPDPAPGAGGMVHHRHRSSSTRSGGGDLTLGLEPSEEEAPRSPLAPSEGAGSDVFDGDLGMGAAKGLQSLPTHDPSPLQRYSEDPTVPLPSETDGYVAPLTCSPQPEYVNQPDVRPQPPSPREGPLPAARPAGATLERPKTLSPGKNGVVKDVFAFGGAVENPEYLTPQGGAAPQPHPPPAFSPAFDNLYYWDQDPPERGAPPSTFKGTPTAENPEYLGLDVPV
A short description of test [3]: reduced viability of SK-BR-3 breast cancer cells – cell-based, 24 h, human, pilot screen (AID 572;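 active means viability at or below 10% of carrier control in both of two separate runs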;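 further: compound exposure lasted between 18 and 24 h rather than exactly 24 h; 100% = carrier-treated control wells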). The conditions noted are these: SK-BR-3 viability, CellTiter-Glo luminescence, at 10 µM, stronger effect = lower value.
Test [4] in a line: HUVEC growth inhibition – cell-based, human, primary screen (AID 575;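 active means viability at or below 30% in both replicate assays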;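 further: 100% = median of untreated cell wells with 0.1% DMSO on each plate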). The conditions noted are these: HUVEC proliferation, CellTiter-Glo luminescence, 72 h; at 10 µM; stronger effect = lower value.
Test [5] can be described thus: H69AR cell proliferation blockers – human, duplicate replicates, primary screen (AID 580).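 Further: 100% = mean luminescence of untreated wells and 0% = no signal.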 The conditions noted are these: H69AR lung tumor cells viability, ATP luminescence, 72 h; at 10 µM; stronger effect = lower value.
Test [6] in a line: MRP1 drug-resistance reversers in H69AR cells – cell-based, doxorubicin co-treatment, pilot screen (AID 601;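 active means viability loss from added drug above about 55%, and viability with drug at most 40%, in both replicates, limit read from the data, passing the limit was not always enough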). As to conditions: CellTiter-Glo, 72 h, at 10 µM; for differential viability (reversal): stronger effect = higher value.
A short description of test [7]: yeast transport mutant growth inhibition pilot in 384-well plates, post-Golgi transport modulator project (AID 636; in the data active means inhibition above about 31%). The conditions noted are these: absorbance 615 nm, about 18 h, stronger effect = higher value.
The nature of test [8]: growth suppression of yeast trafficking mutant, preliminary HTS, modulators of trafficking downstream of Golgi apparatus project, 1536-format plate, OD 615 nm (AID 637; in the data active means inhibition above about 30%). As to conditions: yeast transport mutant growth, absorbance 615 nm, 18 h; stronger effect = higher value.
Test [9] in a line: S. cerevisiae growth inhibition in permissive medium (OD615), pilot counter-assay for S. cerevisiae lifespan shortening project, permissive growth control (AID 705;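 active means growth inhibition above 25% in both replicates, a cutoff set 3 SD above the mean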). The conditions noted are these: OD615, 24 h, at 10 µM, stronger effect = higher value.
A short description of test [10]: S. cerevisiae growth inhibition in restrictive medium, OD615, pilot screen, restrictive growth control, yeast lifespan reduction project (AID 706;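 active means growth inhibition above a set limit, 3 SD over mean compound inhibition, in both replicates, cut at about 43% in these data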;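 further: modified DeaD lifespan yeast strain shifted to restrictive glucose medium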). The conditions noted are these: OD615, 48 h, at 10 µM, stronger effect = higher value.
Test [11] is described as follows: doxorubicin toxicity protection in MRP-1 cells – H69AR cells, CellTiter-Glo, duplicate, MRP-1 activator project, pilot screen (AID 807;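 active means viability increase at or above a cutoff of the median across tested compounds plus 3 SD, cut at about 8.5% in these data, passing the limit was not always enough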;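 further: compound pretreatment 18-22 h then 72 h combined with doxorubicin; 0% = doxorubicin alone and 100% = vehicle without doxorubicin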). The conditions noted are these: H69AR viability with doxorubicin, CellTiter-Glo luminescence; at 10 µM; stronger effect = higher value.
Test [12] is described as follows: viability of HCT116 without oncogenic beta-catenin – human colon tumor cells, pilot screen (AID 823;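 active means cell viability at or below a set limit in both duplicate runs, the limit being the all-compound median minus 4 SD, cut at about 23% in these data, passing the limit was not always enough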;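 further: 0% = wells killed by 20 µM Hyamine and 100% = untreated DMSO cell wells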). As to conditions: HCT116 beta-catenin knockout viability, CellTiter-Glo, 60 h; at 10 µM; stronger effect = lower value.
Test [13] can be described thus: viability of PTEN-null HCT116 cells – cell-based, HCT116 clonal line, CellTiter-Glo, pilot screen (AID 824;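 active means viability at or below 27.92% in each of two runs, the all-compound median minus 4 SD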;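 further: 0% = 20 µM Hyamine control and 100% = vehicle cell control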). As to conditions: HCT116 PTEN-deleted viability, 60 h, at 10 µM, stronger effect = lower value.
The nature of test [14]: RAM pathway blockade in budding yeast – dse1pr::URA3 reporter, 5-FOA selection, pilot screen (AID 869;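 active means inhibition over a set limit, the all-compound mean plus 3 SD, in both replicate runs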;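 further: 0% = DMSO wells with no growth and 100% = 10 µM 1-NA-PP1 with full growth; RAM network block rescues cells from 5-FOA so hits raise OD615 growth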). The conditions noted are these: S. cerevisiae dse1pr::URA3 5-FOA growth, OD615, 2 d; at 10 µM; stronger effect = higher value; strain carries analog-sensitive mutant Cbk1 kinase.
Where [15] appears, read: H69AR cells + 2 uM doxorubicin, measured here: viability with 2 uM doxorubicin, stronger effect = lower value.
The mark [16] stands for this setting: H69AR cells, compound alone cytotoxicity.

Inconclusive results are not listed. Active and inactive are the calls of the source.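 How the source made its calls, unless noted: active means viability at or under a set limit in both replicates, limit being median viability minus 3 SD (cut at about 48% in these data, passing the limit was not always enough); inconclusive means at or under the limit in just one replicate; inactive means at or above the limit in both replicates.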

For `CCOC(=O)CSC1=C(C#N)C(c2ccc(Cl)cc2)C(C(=O)OC)C(=O)N1` (configuration not stated), the viability in [1] is 104%; in test [3] it was 104% (inactive); in test [4], 85.4% (inactive); in test [5] it was 88.5% (inactive); in test [6] (setting [15]) it was 88.4%; in test [6] (setting [16]), 88.5%. In addition, the Her2 level in test [2] is 143% (inactive). The differential viability (reversal) in test [6] (H69AR cells + 2 uM doxorubicin) was 0.1% (inactive). Besides, the inhibition was -4.74% (inactive) in test [7] and 4.83% (inactive) in test [8].
On to `CCOCCCNC(=O)c1cc2sc(Cl)cc2n1CC`, for which the viability in [1] was 89%; in test [3], 89% (inactive); in test [4], 60% (inactive); in [5], 28.5% (active); in [6] (setting [15]), 72.5%; in test [6] (setting [16]), 28.5%. In addition, the Her2 level in [2] was 88% (inactive). Also, the differential viability (reversal) in test [6] (H69AR cells + 2 uM doxorubicin) was -44% (inactive). Besides, the inhibition in [7] is -8.36% (inactive); in test [8] it was -0.95% (inactive).
With `CC(=O)NC1CC2CCCC(C1)N2CC(=O)Nc1ccccc1` (configuration not stated), the viability in test [1] is 95.5%; in [3], 95.5% (inactive); in [4], 88.9% (inactive); in [5], 96.7% (inactive); in test [6] (setting [15]), 85.2%; in [6] (setting [16]) it was 96.7%. Also, the Her2 level in [2] is 97% (inactive). In test [6] (H69AR cells + 2 uM doxorubicin), the differential viability (reversal) is 11.4% (inactive). Also, the inhibition in test [7] is 0.13% (inactive); in test [8] it was -6.98% (inactive).
With `O=S(=O)(Cc1ccccc1)N1CCN(Cc2ccccc2)CC1`, the viability in test [1] was 84.5%; in test [3], 84.5% (inactive); in test [4], 87.3% (inactive); in [5], 95.5% (inactive); in test [6] (setting [15]), 79.9%; in test [6] (setting [16]) it was 95.5%. Besides, the Her2 level in [2] is 109% (inactive). In test [6] (H69AR cells + 2 uM doxorubicin), the differential viability (reversal) was 15.5% (inactive). In addition, the inhibition in [7] is -0.13% (inactive); in test [8] it was 0.95% (inactive).
For `Cc1nnc(NC(=O)CSc2nnc(-c3ccc(S(=O)(=O)N4CCCC4)cc3)n2C)s1`, the viability in [1] was 93%; in test [3] it was 93% (inactive); in test [4], 104% (inactive); in [5], 99% (inactive); in [6] (setting [15]), 92.6%; in [6] (setting [16]), 99%. For the same compound, the Her2 level in [2] was 88.5% (inactive). In [6] (H69AR cells + 2 uM doxorubicin), the differential viability (reversal) is 6.45% (inactive). Besides, the inhibition was -2.8% (inactive) in test [7] and -2.1% (inactive) in test [8].
Take `Cc1onc(-c2ccccc2Cl)c1C(=O)NCCn1c(C)cc2ccccc21`: the viability in test [1] was 79%; in test [3], 79% (inactive); in [4], 78.3% (inactive); in test [5], 83.3% (inactive); in test [6] (setting [15]), 89.6%; in [6] (setting [16]), 83.3%. The values for the viability in [12] and in test [13] were 78.8% (inactive) and 85.7% (inactive), respectively. The Her2 level in [2] was 80.5% (inactive). Moreover, the differential viability (reversal) in test [6] (H69AR cells + 2 uM doxorubicin) was -6.36% (inactive). Besides, the values for the inhibition in [7], in test [8] and in test [14] were -3.2% (inactive), 1.17% (inactive) and 1.56% (inactive), respectively. Besides, the growth inhibition is -8.05% (inactive) in [9] and 0.31% (inactive) in test [10]. Moreover, in [11], the viability increase is -2.02% (inactive).
As for `COc1cccc(-n2c(CNc3ccc(F)cc3)nnc2SCC(N)=O)c1`, the viability was 115% in test [1]; 115% (inactive) in [3]; 101% (inactive) in test [4]; 90.4% (inactive) in test [5]; 81.6% in test [6] (setting [15]); 90.4% in [6] (setting [16]). Moreover, in test [2], the Her2 level is 82.5% (inactive). The differential viability (reversal) in test [6] (H69AR cells + 2 uM doxorubicin) is 8.77% (inactive). Also, the inhibition is -4.67% (inactive) in [7] and 0.97% (inactive) in test [8].
With `CCOc1ccc(NC(=O)CN2CCN(CC(=O)c3ccc(OCC)cc3)CC2)cc1`, the viability in [1] is 95%; in test [3], 95% (inactive); in test [4], 77.8% (inactive); in [5] it was 89.3% (inactive); in [6] (setting [15]), 88.1%; in test [6] (setting [16]), 89.3%. Also, in test [2], the Her2 level was 89% (inactive). Besides, the differential viability (reversal) in [6] (H69AR cells + 2 uM doxorubicin) is 1.23% (inactive). The inhibition is -4.87% (inactive) in [7] and -2.83% (inactive) in test [8].
Turning to `COc1cccc(OCCn2ccnc2)c1`, the viability is 90.5% in test [1]; 90.5% (inactive) in [3]; 89.6% (inactive) in test [4]; 89.4% (inactive) in test [5]; 93.1% in test [6] (setting [15]); 89.4% in [6] (setting [16]). Besides, the Her2 level in test [2] was 104% (inactive). For the same compound, the differential viability (reversal) in [6] (H69AR cells + 2 uM doxorubicin) is -3.7% (inactive). The inhibition in test [7] was -4.93% (inactive); in [8] it was -9.21% (inactive).
With `COCCNC(=O)c1ccc(CS(=O)(=O)c2ccc(OC)cc2)o1`, the viability in test [1] was 97%; in test [3] it was 97% (inactive); in test [4], 87% (inactive); in test [5] it was 109% (inactive); in test [6] (setting [15]), 93.5%; in [6] (setting [16]), 109%. In test [2], the Her2 level is 121% (inactive). In test [6] (H69AR cells + 2 uM doxorubicin), the differential viability (reversal) is 15.8% (inactive). The inhibition is -1.03% (inactive) in test [7] and 2.67% (inactive) in [8].
Turning to `CCOc1ccc(/C=N/n2cnnc2)cc1`, the viability is 101% in test [1]; 101% (inactive) in test [3]; 78.8% (inactive) in test [4]; 96.7% (inactive) in [5]; 88.9% in test [6] (setting [15]); 96.7% in test [6] (setting [16]). Besides, the Her2 level in test [2] was 94.5% (inactive). The differential viability (reversal) in test [6] (H69AR cells + 2 uM doxorubicin) is 7.86% (inactive). The inhibition is -0.52% (inactive) in [7] and -3.93% (inactive) in test [8].
On to `CCN(CC)S(=O)(=O)c1ccc2oc(C(=O)O)c(C)c2c1`, for which the viability in test [1] is 108%; in [3], 108% (inactive); in test [4], 102% (inactive); in test [5], 103% (inactive); in test [6] (setting [15]), 92.2%; in test [6] (setting [16]), 103%. Besides, in test [2], the Her2 level is 100% (inactive). Moreover, the differential viability (reversal) in [6] (H69AR cells + 2 uM doxorubicin) is 10.4% (inactive). The inhibition was -0.4% (inactive) in test [7] and 4.43% (inactive) in test [8].
`CCOC(=O)c1cc2ccc(OC)c(OC)c2c(=O)s1`: the viability was 98.5% in test [1]; 98.5% (inactive) in [3]; 83.9% (inactive) in test [4]; 83.5% (inactive) in test [5]; 83.6% in test [6] (setting [15]); 83.5% in test [6] (setting [16]). Besides, in test [2], the Her2 level was 94% (inactive). In test [6] (H69AR cells + 2 uM doxorubicin), the differential viability (reversal) is -0.1% (inactive). In addition, the inhibition in test [7] was 0.78% (inactive); in test [8], -7% (inactive).
Regarding `O=C(CN1C(=O)COCC1=O)N1CCOCC1`, the viability was 91% in [1]; 91% (inactive) in test [3]; 104% (inactive) in test [4]; 96.9% (inactive) in test [5]; 97.5% in test [6] (setting [15]); 96.9% in [6] (setting [16]). For the same compound, in [2], the Her2 level is 86.5% (inactive). The differential viability (reversal) in test [6] (H69AR cells + 2 uM doxorubicin) was -0.64% (inactive). The inhibition was 0.26% (inactive) in [7] and 0% (inactive) in test [8].
With `Cc1ccc(S(=O)(=O)N2CCN(C(=O)CSc3nnnn3C)C2)cc1`, the viability was 110% in test [1]; 110% (inactive) in [3]; 85.3% (inactive) in test [4]; 102% (inactive) in test [5]; 101% in test [6] (setting [15]); 102% in test [6] (setting [16]). Besides, in [2], the Her2 level was 104% (inactive). Also, the differential viability (reversal) in test [6] (H69AR cells + 2 uM doxorubicin) was 1.78% (inactive). Besides, the inhibition is -0.66% (inactive) in test [7] and 0.17% (inactive) in test [8].
Turning to `COc1ccc(-c2nc(CS(=O)CC(=O)N3CCCC3)c(C)o2)cc1` (configuration not stated), the viability is 92.5% in test [1]; 92.5% (inactive) in [3]; 80.8% (inactive) in test [4]; 83.9% (inactive) in test [5]; 81.8% in test [6] (setting [15]); 83.9% in test [6] (setting [16]). In addition, the viability in [12] is 91.8% (inactive); in test [13], 90.7% (inactive). Also, in [2], the Her2 level was 91% (inactive). Also, the differential viability (reversal) in test [6] (H69AR cells + 2 uM doxorubicin) is 2.07% (inactive). Also, the inhibition in test [7] was -2.67% (inactive); in test [8], 3.77% (inactive); in test [14] it was 2.27% (inactive). In addition, the growth inhibition is -4.09% (inactive) in [9] and 5.46% (inactive) in test [10]. Also, the viability increase in test [11] is -2.14% (inactive).
